Source: PubChem BioAssay (several laboratories)
Mtb BioA inh: M. tuberculosis BioA enzyme inhibitors, primary screen, biochemical, plate reader, single point, HTS; 7,8-diaminopelargonic acid synthase BioA (Mycobacterium tuberculosis); purified M. tuberculosis BioA enzyme; hit rate 0.096% among 360,000; inhibition, % at 9.99 µM; in the data active means inhibition above about 40%; inconclusive means no clear call, values can overlap the other calls
TcdB inh: TcdB glycohydrolase inhibitors, primary screen, biochemical, single point, plate reader; TcdB glycohydrolase enzymatic assay; hit rate 0.24% among 350,000; Toxin B (Clostridioides difficile), P18177; AID 652162, 2013; inhibition, % at 9.99 µM; in the data active means inhibition above about 10%
PfHsp40 yeast: rescue of yeast from PfHsp40 toxicity, primary screen, S. cerevisiae, ATP luminescence; growth rescue, % at 12.5 µM; hit rate 0.68% among 340,000; S. cerevisiae expressing PfHsp40, growth rescue; in the data active means growth rescue above about 28%, passing the limit was not always enough; inconclusive means no clear call, values can overlap the other calls;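 further: yeast W303a lacking pdr1 and pdr3 grown in galactose medium; growth measured after three days at 30 °C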
VHR inh abs: VHR1 phosphatase inhibitors, primary screen, biochemical, absorbance, uHTS. inhibition, % at 13.3 µM. Dual specificity protein phosphatase 3 (Homo sapiens), P51452. hit rate 0.52% among 290,000. recombinant VHR phosphatase, pNPP absorbance; in the data active means inhibition above about 50%
Y pestis TopoI: Yersinia pestis topoisomerase I inhibitors, primary screen, biochemical, cleavage product accumulation, plate reader, single point. Y. pestis Topo-I cleavage product accumulation. activity, % at 10 µM. hit rate 0.064% among 360,000; in the data active means activity above about 50%, passing the limit was not always enough; inconclusive means no clear call, values can overlap the other calls
BH1578 lux ind: inducers of Vibrio cholerae quorum light production without autoinducers, primary screen, BH1578 luxS cqsA deficient, single point. AID 588436, 2011. V. cholerae BH1578 lux reporter, luminescence, 6 h. activation, % at 18.7 µM. hit rate 0.16% among 350,000; in the data active means activation mostly above about 9.7%, no sharp cut-off; inconclusive means no clear call, values can overlap the other calls; inactive means mostly below about 3.7%
* = called active by the depositor; i = inactive; ? = inconclusive; . = not tested or not shown. The list is not random: actives were taken first. Their share in the collection is about 1.2%.

SMILES	Mtb BioA inh	TcdB inh	PfHsp40 yeast	VHR inh abs	Y pestis TopoI	BH1578 lux ind
O=C(CSc1nnc(-c2ccncc2)o1)N1CCCCCC1	.	18*	0	4	1	4
Oc1ccccc1N1CCN(c2ncnc3scc(-c4ccc(F)cc4)c23)CC1	0	2	2	-2	21	0
O=C(O)c1cc(-c2ccc(N3CCOCC3)cc2)nn1-c1ccc(F)cc1F	.	2	40*	5	2	i
O=C(NC(Cc1cnc[nH]1)C(=O)O)c1ccccc1 (stereo not drawn)	-3	0	1	20	-8	i
CC(C)(C)OC(=O)NNC(=S)NCc1ccc(Cl)cc1	3	.	-1	34	14	i
CC(=O)N1CCC(c2c[nH]c3ccccc23)CC1	-1	1	5	-5	-2	i
Cc1ccc(S(=O)(=O)N[C@H]2CC[C@H](CC(=O)NCc3ccccc3F)O[C@H]2CO)cc1	0	-8	.	.	.	.
O=C(NC1CCSc2ccccc21)c1cc([N+](=O)[O-])ccc1N1CCOCC1 (stereo not drawn)	0	1	36*	.	9	i
CCCN(CCC)CC(O)CN(c1ccccc1)S(=O)(=O)c1ccc(C)cc1 (stereo not drawn)	1	.	1	27	12	0
O=C(NCCN1CCOCC1)C1CC(=O)N(c2ccc(F)cc2)C1 (stereo not drawn)	-1	-1	-1	20	-1	0
OC[C@@H]1CC[C@@H]2O[C@H](CCc3ccc(C#Cc4ccccc4)cc3)[C@@H](n3cc(-c4ccccc4)nn3)C[C@@H]2O1	.	1	.	.	.	.
CC1CN=C(Nc2cccc(S(=O)(=O)N(C)C)c2)S1 (stereo not drawn)	.	14*	0	-6	4	1
CC1CC(=O)c2c(cc3c(-c4c(O)cc(O)c5c(O)c6c(cc45)OC(C)CC6=O)c(O)cc(O)c3c2O)O1 (stereo not drawn)	2	.	102*	30	-57	0
O=C1C2C3C=CC(C3)C2C(=O)N1CNc1ccccn1 (stereo not drawn)	.	.	44*	19	-5	1
C=C(NC(=O)C(=C)NC(=O)c1csc(C2=NC3c4csc(n4)C4NC(=O)c5csc(n5)C(C(C)(O)C(C)O)NC(=O)C5CSC(=N5)/C(=C/C)NC(=O)C(C(C)O)NC(=O)c5csc(n5)C3(CC2)NC(=O)C(C)NC(=O)C(=C)NC(=O)C(=C)NC(=O)C(C(C)C)NC2C=Cc3c(C(C)O)cc(nc3C2O)C(=O)OC4C)n1)C(N)=O (stereo not drawn)	.	0	-1	.	11	i
Cc1ccc(S(=O)(=O)Nc2ccc(O)c3ncccc23)cc1	1	-6	188*	6	3	0
CCn1c(=O)cc(OCC(=O)NC2CC2)c2ccccc21	-1	0	1	-4	3	1
CCCOC(=O)NC1CCS(=O)(=O)C1 (stereo not drawn)	-2	.	-1	27	5	17*
CCOC(=O)[C@]12CCCC=C1N(Cc1ccccc1)C(=O)[C@H](CC(=O)N1CCCC1)C2	.	1	.	.	.	.
O=C(Nc1ccc(NC(=O)C2CCCCC2)nc1)c1ccccn1	0	0	0	57*	-4	i
CCCCNC(=O)Nc1ccccc1C(=O)NCCC	-1	.	-1	13	-1	0
CCOc1ccccc1N(C)C(=O)c1cn(C)c(=O)c2ccccc12	2	0	0	51*	-9	-1
COc1ccc(CN2CCCC(C(=O)N3CCc4ccccc4C3)C2)cc1OC (stereo not drawn)	1	1	0	59*	6	-7
Cc1cc(-c2ccccc2)nc(N/N=C/c2ccc(O)cc2)n1	1	2	9	.	-6	i
CCNC(=O)C[C@H]1CC[C@@H]2[C@@H](COc3ccc(NC(=O)c4cccc(OC)c4)cc3C(=O)N2C)O1	1	10*	.	.	.	.
SMILES	Mtb BioA inh	TcdB inh	PfHsp40 yeast	VHR inh abs	Y pestis TopoI	BH1578 lux ind
Cc1ccc2c(Cl)cc(Cl)c(OCC(=O)O)c2n1	0	0	-1	56*	6	i
CCC[n+]1c(C)sc2c3c(ccc21)CCCC3	1	.	0	17	-16	3
CCc1nc(SCc2cccnc2)c2c(=O)n(C)c(=O)n(C)c2n1	1	3	1	-6	1	0
CCCc1ccc(-c2csc(NC(=O)C3=COCCO3)n2)cc1	-1	-2	50*	.	28	0
O=c1[nH]n2c(C(F)(F)F)cc(C3CC3)nc2c1N=Nc1ccccc1	.	0	12	8	1	0
c1ccc2[nH]c(-c3ccc4c(c3)OCO4)nc2c1	2	11*	.	.	6	0
COc1ccc(-c2c([C@H]3[C@@H]4C=CCC[C@@]4(C)C(=O)N3Cc3ccccc3)ccc3ccccc23)cc1OC	0	0	44*	4	29	-4
O=C(C[C@@H]1C[C@@H]2c3cc(NC(=O)NC4CCCC4)ccc3O[C@@H]2[C@@H](CO)O1)NCc1ccc(Oc2ccccc2)cc1	-2	1	.	.	.	.
CCCCCCCc1ccc(-c2ccc(O)cc2)nc1	.	0	253*	-8	37	0
CO[C@@H]1CC[C@H]2CCN(C)C(=O)[C@H](C)[C@H](OC)CN(C)C(=O)c3cccc(C#N)c3OC[C@H]1O2	-2	1	.	.	.	.
Cc1ccc2sc(N(CCCN(C)C)C(=O)c3ccc(S(=O)(=O)N4CCc5ccccc5C4)cc3)nc2c1C	-1	1	79*	.	9	i
CCC(=O)NC(c1ccc(Cl)cc1Cl)c1ccc2cccnc2c1O (stereo not drawn)	0	-1	122*	38	-6	i
O=C(Nc1ccccc1Cl)ON=C1c2ccccc2-c2ccccc21	.	.	88*	30	5	i
CC1(C)NC(=O)N(CCCCOc2ccc3ccccc3c2Cl)C1=O	0	.	0	-5	10	-2
NC(=O)c1sc(=S)n(-c2ccc(Br)cc2)c1N	1	2	0	-16	-5	0
CCOC(=O)c1c(NC(=O)/C=C\C(=O)O)sc(C)c1-c1ccccc1	.	-2	95*	24	10	0
CCOC(=O)C1CCN(S(=O)(=O)c2cn(C)c(=O)n(C)c2=O)CC1	-1	3	1	37	-8	0
COc1ccc(CC(=O)C2C(=O)N(C)c3ccccc32)cc1OC (stereo not drawn)	.	11*	-2	.	6	-1
COc1ccc(-c2noc(CCC(=O)N3CCN(c4cccc(OC)c4)CC3)n2)cc1	1	0	2	.	32	-1
C[C@@H]1O[C@@H](O[C@H]2C[C@@H](O)[C@]3(CO)[C@H]4[C@H](O)C[C@]5(C)[C@@H](C6COC(=O)C6)CC[C@]5(O)[C@@H]4CC[C@]3(O)C2)[C@H](O)[C@H](O)[C@H]1O (stereo partly drawn)	-1	1	0	16	2	1
O=C(Cn1cnc2ccccc2c1=O)c1ccc2ccccc2c1	-2	.	2	14	-1	0
O=C(Cn1ncc2c([nH]c3ccccc32)c1=O)N1CCN(c2ccccc2F)CC1	-1	1	0	-12	3	0
O=C(CCc1nc2ccccc2[nH]1)Nc1ccccc1	0	.	-1	-4	2	i
O=C(O)/C=C/C(=O)c1ccc2c(c1)CCc1ccccc1-2	2	-1	430*	.	10	i
